{"source": "paper PMC4336329", "about": "(PLoS ONE, 2015)", "note": "The whole screen tested about 310,000 compounds, of which about 14,000 (4.5%) showed an effect of 50% or more. The effect is printed as a negative number. This is one part of a sample in which strong results are shown more often than they occur.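 Note: peak tail current of the secondary pulse compared with the same well before compound.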"}
{"target": "human ether-à-go-go-related gene (hERG) potassium channel (human, UniProt Q12809)", "sequence (Q12809 whole entry, looked up)": "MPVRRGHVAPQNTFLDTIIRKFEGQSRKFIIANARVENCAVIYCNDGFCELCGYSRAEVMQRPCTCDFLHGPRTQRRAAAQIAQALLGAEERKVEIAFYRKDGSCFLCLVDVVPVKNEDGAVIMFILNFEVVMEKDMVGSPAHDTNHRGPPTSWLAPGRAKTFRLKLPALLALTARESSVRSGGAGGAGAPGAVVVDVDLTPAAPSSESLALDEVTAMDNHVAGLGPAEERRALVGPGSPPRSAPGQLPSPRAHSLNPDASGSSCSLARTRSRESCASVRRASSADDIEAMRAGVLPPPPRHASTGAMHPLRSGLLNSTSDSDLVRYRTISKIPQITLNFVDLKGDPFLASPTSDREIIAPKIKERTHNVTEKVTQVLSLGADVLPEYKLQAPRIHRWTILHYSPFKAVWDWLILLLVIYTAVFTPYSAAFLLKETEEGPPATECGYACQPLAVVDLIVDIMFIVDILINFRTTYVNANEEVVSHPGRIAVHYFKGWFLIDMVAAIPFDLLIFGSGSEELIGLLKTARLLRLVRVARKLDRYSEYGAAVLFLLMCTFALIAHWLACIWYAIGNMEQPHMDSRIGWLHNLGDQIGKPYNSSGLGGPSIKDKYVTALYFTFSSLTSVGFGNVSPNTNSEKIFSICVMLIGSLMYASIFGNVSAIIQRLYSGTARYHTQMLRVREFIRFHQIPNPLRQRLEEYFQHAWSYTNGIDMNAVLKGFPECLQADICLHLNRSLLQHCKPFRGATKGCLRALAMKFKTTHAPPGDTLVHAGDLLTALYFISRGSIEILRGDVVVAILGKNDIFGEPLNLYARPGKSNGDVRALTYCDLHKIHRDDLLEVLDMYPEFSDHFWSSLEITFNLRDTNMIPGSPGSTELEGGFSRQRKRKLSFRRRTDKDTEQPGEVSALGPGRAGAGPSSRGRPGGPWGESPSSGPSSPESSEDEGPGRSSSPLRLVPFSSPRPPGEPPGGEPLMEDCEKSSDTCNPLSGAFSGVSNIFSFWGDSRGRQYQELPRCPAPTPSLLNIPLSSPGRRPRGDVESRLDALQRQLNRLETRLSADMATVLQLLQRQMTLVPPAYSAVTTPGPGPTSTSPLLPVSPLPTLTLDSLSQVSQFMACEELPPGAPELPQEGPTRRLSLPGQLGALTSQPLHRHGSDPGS", "assay": "primary screen, population patch clamp on CHO cells stably expressing hERG; higher = less effect of the substance", "units": {"hERG current change (%, negative = inhibition) at 10uM": "%"}}
{"smiles": "CC(=O)Nc1nc(-c2ccccc2)nc(C)c1C(C)=O", "hERG current change (%, negative = inhibition) at 10uM": -5.89}
{"smiles": "COc1ccccc1C(=O)C1CCCN(C(=O)c2ccccn2)C1", "note": "(stereo not drawn)", "hERG current change (%, negative = inhibition) at 10uM": 12.4}
{"smiles": "CCOc1ccc(Cl)cc1S(=O)(=O)N1CCC(C(=O)NCC2CCCO2)CC1", "note": "(stereo not drawn)", "hERG current change (%, negative = inhibition) at 10uM": -2.63}
{"smiles": "COC(=O)c1c(C)nc(C)c(C(=O)OC)c1-c1ccc(OC)cc1", "hERG current change (%, negative = inhibition) at 10uM": -7.69}
{"smiles": "CCN(CC)c1ccc(N2C(=NC(=O)C3CCCO3)SC3CS(=O)(=O)CC32)cc1", "note": "(stereo not drawn)", "hERG current change (%, negative = inhibition) at 10uM": 3.6}
{"smiles": "COc1ccc(-c2nc(C)ncc2-c2csc(C)n2)c(O)c1", "hERG current change (%, negative = inhibition) at 10uM": 11}
{"smiles": "C/C(CC(=O)Nc1ccccn1)=N\\NC(=O)Cc1cccc2ccccc12", "hERG current change (%, negative = inhibition) at 10uM": 1.01}
{"smiles": "Cc1nc(N2CCN(Cc3ccccc3)CC2)nc2c1C(=O)CC(C)C2", "note": "(stereo not drawn)", "hERG current change (%, negative = inhibition) at 10uM": -5.32}
{"smiles": "CC1CCN(CCn2c(=S)[nH]c3ccccc3c2=O)CC1", "hERG current change (%, negative = inhibition) at 10uM": -32.6}
{"smiles": "Clc1ccccc1N1CCN(Cc2c[nH]c3ccccc23)CC1", "hERG current change (%, negative = inhibition) at 10uM": -35.6}
{"smiles": "O=C(O)/C=C/c1cnc2ccccc2n1", "hERG current change (%, negative = inhibition) at 10uM": 16.6}
{"smiles": "O=c1[nH]c(CN2CCN(c3ccc(F)cc3)CC2)nc2ccccc12", "hERG current change (%, negative = inhibition) at 10uM": -15.1}
{"smiles": "COc1ccc(NC(=O)CN2CCC(n3c(C)nc4cc(F)ccc43)CC2)c(OC)c1", "hERG current change (%, negative = inhibition) at 10uM": -4.64}
{"smiles": "COc1ccccc1S(=O)(=O)Cc1ccc(C(=O)N2CCN(c3ccc(C)cc3)C(C)C2)o1", "note": "(stereo not drawn)", "hERG current change (%, negative = inhibition) at 10uM": -24.6}
{"smiles": "Cc1nc2c3cc(F)ccc3n(Cc3ccccc3)c2s1", "hERG current change (%, negative = inhibition) at 10uM": 4.24}
{"smiles": "O=C(CN1CCN(S(=O)(=O)N2CCCCCC2)CC1)Nc1ccc(Br)cc1", "hERG current change (%, negative = inhibition) at 10uM": -74.3}
{"smiles": "CS(=O)(=O)O.Cc1c(O)cccc1C(=O)N[C@@H](CSc1ccccc1)[C@H](O)CN1C[C@H]2CCCC[C@H]2C[C@H]1C(=O)NC(C)(C)C", "hERG current change (%, negative = inhibition) at 10uM": -4.69}
{"smiles": "O=C(CCn1cccc1)Nc1cccc(F)c1", "hERG current change (%, negative = inhibition) at 10uM": 0.101}
{"smiles": "CCCCNC(=O)CSc1cc(=O)n(C)c2ccccc12", "hERG current change (%, negative = inhibition) at 10uM": 4.11}
{"smiles": "COc1ccc(OCC(=O)OCC(=O)NCc2ccco2)cc1", "hERG current change (%, negative = inhibition) at 10uM": -4.81}
{"smiles": "O=C(CSc1nc(-c2ccccc2F)nc2nc[nH]c12)Nc1c(Cl)cc(Cl)cc1Cl", "hERG current change (%, negative = inhibition) at 10uM": -6.09}
{"smiles": "COc1ccc(C(=O)c2nccc3ccccc23)cc1", "hERG current change (%, negative = inhibition) at 10uM": 0.535}
{"smiles": "CCCCNC(=O)C1c2ccccc2C(=O)N(c2ccc(OC)cc2)C1c1ccc(OC)cc1", "note": "(stereo not drawn)", "hERG current change (%, negative = inhibition) at 10uM": -18.6}
{"smiles": "CCOc1ccc(NC(=O)C2C3C=CC4(O3)C2C(=O)N(Cc2cccnc2)C4C(=O)NC2CCCCC2)cc1", "note": "(stereo not drawn)", "hERG current change (%, negative = inhibition) at 10uM": 16}
{"smiles": "Cl.O=C(COc1ccc(Br)cc1)OCCN1CCCCC1", "hERG current change (%, negative = inhibition) at 10uM": 11.8}
{"smiles": "O=C(C1CCCO1)N1CCN(C(=S)NC2CC2)CC1", "note": "(stereo not drawn)", "hERG current change (%, negative = inhibition) at 10uM": 23}
{"smiles": "CC(C)OCCCNC(=O)NC(=O)c1ccc(Cl)cc1", "hERG current change (%, negative = inhibition) at 10uM": -6.21}
{"smiles": "O=C(C1CCC1)N(CCc1ccccc1)Cc1nc2ccccc2c(=O)[nH]1", "hERG current change (%, negative = inhibition) at 10uM": -4.04}
{"smiles": "COc1ccc(S(=O)(=O)N2CCCCC2)cc1NC(=O)CCCOc1ccccc1", "hERG current change (%, negative = inhibition) at 10uM": -9.13}
{"smiles": "Oc1ccc(-[n+]2c(-c3ccccc3)cc(-c3ccccc3)cc2-c2ccccc2)cc1.[O-][Cl+3]([O-])([O-])[O-]", "hERG current change (%, negative = inhibition) at 10uM": -71.3}
{"smiles": "CC(C)Oc1cccc(NC(=O)c2cnccc2C(F)(F)F)c1", "hERG current change (%, negative = inhibition) at 10uM": -0.311}
{"smiles": "COc1ccc(NC(=S)N2CCN(c3ccc([N+](=O)[O-])cc3)CC2)cc1OC", "hERG current change (%, negative = inhibition) at 10uM": -77.3}
{"smiles": "CCOc1ccc(NC(=O)CN(C)C(=O)c2cn3ccccc3n2)cc1OCC", "hERG current change (%, negative = inhibition) at 10uM": -19.2}
{"smiles": "COc1ccccc1-n1c(SCC(=O)NCC2CCCO2)nc2c([nH]c3ccccc32)c1=O", "note": "(stereo not drawn)", "hERG current change (%, negative = inhibition) at 10uM": 9.22}
{"smiles": "C=CCn1c(SCC(=O)Nc2cc(C)c(Cl)cc2OC)nnc1-c1ccco1", "hERG current change (%, negative = inhibition) at 10uM": -23.6}
{"smiles": "Cl.O=C(COc1ccccc1Cc1ccccc1)NCCCN1CCOCC1", "hERG current change (%, negative = inhibition) at 10uM": -32.1}
{"smiles": "Cl.O=C1c2cccc3c2[C@H](CCC3)CN1[C@@H]1CN2CCC1CC2", "hERG current change (%, negative = inhibition) at 10uM": -46.2}
{"smiles": "Cc1nn(-c2cccc([N+](=O)[O-])c2)c(N)c1-c1ccccc1", "hERG current change (%, negative = inhibition) at 10uM": -68.7}
{"smiles": "O=C(Nc1ccc(S(=O)(=O)Nc2ncccn2)cc1)c1ccccc1NS(=O)(=O)c1ccc(F)cc1", "hERG current change (%, negative = inhibition) at 10uM": 9.91}
{"smiles": "O=C(CSc1cccc2cccc(Cl)c12)OCC(=O)N1CCN(C(=O)c2ccco2)CC1", "hERG current change (%, negative = inhibition) at 10uM": -69.2}
{"smiles": "O=[N+]([O-])/C=C/c1cn(Cc2ccc(Cl)cc2)c2ccccc12", "hERG current change (%, negative = inhibition) at 10uM": 2.65}
{"smiles": "Cc1ccc(-c2nnc(N3CCN(C(=O)CN4C(=O)c5ccccc5C4=O)CC3)c3ccccc23)cc1", "hERG current change (%, negative = inhibition) at 10uM": 6.37}
